This note sets out measurements from PubChem BioAssay AID696 (Sanford-Burnham Center for Chemical Genomics, 2007).

The campaign covered roughly 96,000 compounds. About 1,200 (1.2%) were called active. The sample holds actives, similar compounds and a random draw of the others, so the mix is not that of the screen. Rule as the data show it: active = activation fold above about 2; inactive = the rest.

Alkaline phosphatase, placental type (Homo sapiens), sequence (P05187 whole entry, looked up): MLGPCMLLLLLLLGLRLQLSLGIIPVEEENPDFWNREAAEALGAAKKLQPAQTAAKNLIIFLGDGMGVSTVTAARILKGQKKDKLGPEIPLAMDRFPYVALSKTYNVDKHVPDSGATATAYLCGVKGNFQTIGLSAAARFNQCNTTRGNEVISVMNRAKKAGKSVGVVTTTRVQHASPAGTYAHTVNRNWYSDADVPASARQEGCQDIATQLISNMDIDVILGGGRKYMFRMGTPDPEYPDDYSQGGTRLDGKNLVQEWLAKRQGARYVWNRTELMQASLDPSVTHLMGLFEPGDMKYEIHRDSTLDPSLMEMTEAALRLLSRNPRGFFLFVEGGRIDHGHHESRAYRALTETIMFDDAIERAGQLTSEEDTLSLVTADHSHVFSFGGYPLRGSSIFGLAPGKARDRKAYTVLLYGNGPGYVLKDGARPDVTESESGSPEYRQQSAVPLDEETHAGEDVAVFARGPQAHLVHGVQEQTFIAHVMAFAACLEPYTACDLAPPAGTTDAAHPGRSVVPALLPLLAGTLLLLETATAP

This test has as its target Alkaline phosphatase, placental type (Homo sapiens) (UniProt P05187). Kind of test: PLAP enzyme activators, biochemical, luminescence, HTS (AID 696). As to conditions: purified PLAP enzyme, luminescent substrate read-out; at 20 µM; hits give high values.
Consider `Cc1[nH][nH]c(=O)c1N=Nc1ccccc1`, for which the activation fold was 1.1 (inactive).

Consider `COc1cc(NS(=O)(=O)c2ccc(N=Cc3c(C)[nH]n(-c4ccccc4)c3=O)cc2)nc(OC)n1`, for which the activation fold is 1.5 (inactive).

`O=C(Nc1ccc(-n2ccnc2P(=O)(O)c2ccccc2)cc1)c1ccccc1Br`: the activation fold is 2.1 (active).

As for `CCN1CCC(=NNC(=O)c2ccc(C)c([N+](=O)[O-])c2)CC1`, the activation fold is 1.3 (inactive).

For `Cc1[nH][nH]c(=O)c1C(c1ccc(-c2ccc(Cl)cc2)o1)c1c(C)[nH][nH]c1=O`, the activation fold was 2.2 (active).

For the compound `COCCCNCC(=O)Nc1sc(C)c(C)c1C(=O)OC`, the activation fold is 2.2 (active).

`COc1ccc(NC(=O)C(CC(C)C)NS(=O)(=O)c2ccc3c(c2)CCN3C(C)=O)cc1OC` (stereo not drawn): the activation fold was 0.8 (inactive).

Consider `Cc1cccc(N(CC(=O)N2CCOCC2)S(C)(=O)=O)c1`, for which the activation fold was 0.8 (inactive).

Consider `Cc1ccccc1C(OCC(O)CN1CCCCC1CCO)c1ccccc1` (stereo not drawn), for which the activation fold was 2.1 (active).

With `CCc1ccc(N(CC)c2ncnc3nc[nH]c23)cc1`, the activation fold was 2 (active).

Take `Cc1nonc1NC(=O)c1ccccc1Br`: the activation fold is 1.2 (inactive).

For `Clc1ccc(-c2nnc(-c3ccccc3)nc2N2CCSCC2)cc1`, the activation fold is 1.4 (inactive).

In the case of `CCCc1nc2scc(-c3ccc(C)cc3)c2c(=O)n1N`, the activation fold was 0.9 (inactive).

Consider `N#Cc1cc([N+](=O)[O-])ccc1Oc1cccc(/C=N/NC(=O)c2ccc(Cl)cc2)c1`, for which the activation fold was 1.1 (inactive).

As to `COc1ccc(C2SCCN2S(=O)(=O)c2ccccc2)cc1OC` (stereo not drawn), the activation fold was 1.3 (inactive).

Turning to `COc1ccc(C(=O)CSc2n[nH]c(N)n2)cc1`, the activation fold is 1.5 (inactive).

Turning to `Cc1cc(C)cc(OCc2nnc(SCC(=O)Nc3ccccc3)o2)c1`, the activation fold is 0.8 (inactive).

On to `CCN(C(=O)CSc1ncn[nH]1)c1cccc2ccccc12`, for which the activation fold was 2.3 (active).

For the compound `Cc1[nH]n(-c2cccc(Cl)c2)c(=O)c1-c1ccc(Cl)cc1`, the activation fold is 1 (inactive).

Turning to `Cc1cc(C(F)(F)F)n2ncc(-c3ccccc3)c2n1`, the activation fold was 0.9 (inactive).

For `COc1ccc(C(=O)NC(=S)Nc2ccccc2N2CCN(S(C)(=O)=O)CC2)cc1OC`, the activation fold is 1 (inactive).

Turning to `Cc1cc(/C=C2/SC(=O)N(CC(=O)OC(C)C)C2=O)c(C)n1C`, the activation fold is 1 (inactive).

Take `CCN(CC)S(=O)(=O)c1ccc2nc(COC(=O)c3n[nH]c4ccccc34)[nH]c2c1`: the activation fold was 1.8 (inactive).

As for `COc1ccc([N+](=O)[O-])cc1N(CC(O)Cn1nnc2ccccc21)S(=O)(=O)c1ccc(C)cc1` (stereo not drawn), the activation fold was 1.4 (inactive).

For `CC(=O)c1sc(NC(=O)c2cccc3ccccc23)nc1C`, the activation fold was 1 (inactive).

Turning to `c1ccc2c(c1)OCC(CNc1ncnc3nc[nH]c13)O2` (stereo not drawn), the activation fold is 1.6 (inactive).

Regarding `CC(C)NS(=O)(=O)c1ccc(OCC(=O)Nc2ccc3c(c2)OCCO3)cc1`, the activation fold is 0.7 (inactive).

For `CC(C)NC(=O)NC(=O)COC(=O)c1ccc(NC(=O)CC#N)cc1`, the activation fold was 1.4 (inactive).

Regarding `Cc1ccc(C)c(N2CCN(S(=O)(=O)c3ccc4c(c3)oc(=O)n4C)CC2)c1`, the activation fold is 1.4 (inactive).

For `O=C(NCCC1=CCCCC1)C1CCN(Cc2cnn(-c3ccccc3)c2-n2cccc2)CC1`, the activation fold was 2.3 (active).

Take `COc1ccc(OC)c(NC(=O)CN2CCN(C(=O)c3ccco3)CC2)c1`: the activation fold is 1.2 (inactive).

Take `CCOC(=O)c1[nH]cnc1C(=O)NC1CCCCC1`: the activation fold is 2.2 (active).

As for `CNC(=O)CN1C(=O)c2ccccc2S1(=O)=O`, the activation fold was 0.9 (inactive).

Turning to `O=C(Nc1cccc2ccccc12)N1CCN(Cc2ccc3c(c2)OCO3)CC1`, the activation fold is 2.1 (active).

With `C[C@H](NC(=O)OC(C)(C)C)c1nnc(SCC(=O)Nc2ccc(Br)cc2)o1`, the activation fold was 1.2 (inactive).

Take `Cc1ccc(NC(=O)C(C)c2cccc(C(=O)c3ccccc3)c2)cc1` (stereo not drawn): the activation fold was 0.7 (inactive).

Consider `O=C(CN1C(=O)C2C3C=CC(C3)C2C1=O)Nc1nc(-c2ccccn2)cs1` (stereo not drawn), for which the activation fold is 2.3 (active).

`COc1ccc2c(CC(=O)Nc3nnc(C4CC4)s3)coc2c1`: the activation fold is 0.9 (inactive).

With `CCOc1ccc(C(CCc2ccccc2)NC(=O)c2ccc(OC)c(OC)c2)cc1OCC` (stereo not drawn), the activation fold was 2.2 (active).

Regarding `c1ccc(CCc2nc(-c3ccncc3)no2)cc1`, the activation fold was 0.9 (inactive).

As for `CC1(C)CC(=O)C2=C(C1)N=C1SCCC(=O)N1C2c1ccc(C(F)(F)F)cc1` (stereo not drawn), the activation fold is 1.2 (inactive).

As for `CCOc1cc(N2CCOCC2)c(OCC)cc1NC(=O)COc1cccc2cccnc12`, the activation fold was 1.4 (inactive).

With `N/C(=N\OC(=O)CCc1ccccc1)c1ccc(Cl)cc1`, the activation fold was 0.9 (inactive).

Consider `O=C(Nc1nnc(SCc2ccc(Cl)cc2Cl)s1)C1COc2ccccc2O1` (stereo not drawn), for which the activation fold was 1.1 (inactive).

For the compound `COc1ccccc1NS(=O)(=O)N(C)C`, the activation fold is 0.8 (inactive).

As for `COc1ccccc1Nc1nc(N)nc(CN(C)C2CCCCC2)n1`, the activation fold was 1.3 (inactive).

As for `O=C(OCC(=O)c1cccs1)C1=COCCO1`, the activation fold is 0.9 (inactive).

For the compound `Cc1ccc(NC(=O)N2CCC(O)(c3cccnc3)CC2)cc1`, the activation fold is 0.9 (inactive).

As to `Cc1ccc(SC(=O)COc2ccc(C)c(C)c2)cc1`, the activation fold was 1 (inactive).

On to `N#C/C(=C(\O)CCl)c1nnc2n1CCCCC2`, for which the activation fold was 0.8 (inactive).

Turning to `Cc1cccc(NC(=O)CSc2nnc(-c3ccco3)o2)c1`, the activation fold was 2 (active).

As for `Cc1nn(C)cc1C(=O)NNC(=S)Nc1ccc(Cl)cc1`, the activation fold was 2.2 (active).

Take `CC(Oc1ccc(F)cc1F)C(=O)/C=C/N(C)C` (stereo not drawn): the activation fold is 1.2 (inactive).

With `COc1cc(OC)c(C(=O)NC2CCCCCC2)cc1OC`, the activation fold is 1.7 (inactive).

With `COc1cccc(OCc2cc(/C=N/NC(=O)c3nc(Cl)c(Cl)c(N)c3Cl)ccc2OC)c1`, the activation fold is 1.5 (inactive).

As to `O=C(Nc1ccc2ccccc2c1)Nc1ccc2snnc2c1`, the activation fold is 0.9 (inactive).

For the compound `CN(C)S(=O)(=O)c1ccc(NC(=O)COC(=O)c2n[nH]c3ccccc23)cc1`, the activation fold was 1 (inactive).

Regarding `CC(Oc1ccc2ccccc2c1)C(=O)NNC(=S)NC(=O)c1ccco1` (stereo not drawn), the activation fold is 2.6 (active).

For the compound `Cc1ccc(NC(=S)NC(NC(=O)Cc2cccc3ccccc23)C(Cl)(Cl)Cl)cc1` (stereo not drawn), the activation fold is 0.6 (inactive).

For `Cc1ccc(S(=O)(=O)NCCSC(C)(C)C)cc1`, the activation fold was 0.9 (inactive).

Regarding `O=C(NCCCN1CCOCC1)c1cc2c(s1)CCC2`, the activation fold was 1.3 (inactive).

With `Cc1cc(C(=O)OC(C)C(=O)Nc2cccc(S(=O)(=O)N3CCOCC3)c2)c(C)o1` (stereo not drawn), the activation fold is 1.7 (inactive).

With `CONC(=O)c1cc(OCC(F)(F)F)ccc1OCC(F)(F)F`, the activation fold is 1 (inactive).

Consider `O=C1c2ccccc2C(=O)N1CC1c2ccccc2CCN1S(=O)(=O)c1ccccc1` (stereo not drawn), for which the activation fold was 1.2 (inactive).

Regarding `COc1ccccc1CCNC(=O)c1cnccn1`, the activation fold was 1.2 (inactive).

On to `Nc1nc(SCCOc2ccccc2)n[nH]1`, for which the activation fold was 2 (active).

As for `CSc1nc(-c2ccco2)nn1C(=O)CCc1ccccc1`, the activation fold is 1.1 (inactive).

Turning to `CN1/C(=C\C(=O)c2oc3ccccc3c2N)C(C)(C)c2ccccc21`, the activation fold was 1 (inactive).

Regarding `O=C1C=C(c2ccc(Cl)cc2)C(=O)N1Nc1ccccc1`, the activation fold was 0.9 (inactive).

`CN1CCN(S(=O)(=O)c2ccc3[nH]cc(C(=O)O)c(=O)c3c2)CC1`: the activation fold is 1.1 (inactive).

Consider `Cc1cccc(NC(=O)CSc2nnc(CCCCCNC(=O)OC(C)(C)C)o2)c1C`, for which the activation fold is 2.4 (active).

Consider `COc1ccccc1NC(=O)c1ccc2nc(N3C(=O)CCC3=O)sc2c1`, for which the activation fold was 1.1 (inactive).

For `CCOc1ccc(C(=O)NC(C(=O)NCc2ccccn2)C(C)C)cc1` (stereo not drawn), the activation fold was 0.9 (inactive).

Regarding `COc1ccccc1NC1=NC(c2ccc(Cl)cc2)N=C(N)N1` (stereo not drawn), the activation fold was 2.2 (active).

In the case of `CCOC(=O)c1c(NC(=O)CCl)sc(C(=O)N(CC)CC)c1C`, the activation fold is 1.7 (inactive).

For `COc1ccc(C(C)=O)cc1CN1C(=O)NC2(CCCCC2C)C1=O` (stereo not drawn), the activation fold was 1 (inactive).

As to `CCOc1cccc(C(=O)Nc2cnn(Cc3ccccc3)c2)c1`, the activation fold is 0.7 (inactive).

For `COc1ccc(S(=O)(=O)Nc2ccc3oc(C)c(C(C)=O)c3c2)cc1`, the activation fold was 1.3 (inactive).

Take `CCCC(=O)Nc1cc(OCC)c(NC(=O)NC2CCCCC2)cc1OCC`: the activation fold is 0.9 (inactive).

As to `COC(=O)c1ccc(CSc2nnc(NC(C)C)s2)cc1`, the activation fold was 0.9 (inactive).

As for `COc1cccc2c1OCC1COc3c(c(=O)n(C)c(=O)n3C)C21` (stereo not drawn), the activation fold was 1 (inactive).

`Cn1c(N)c(C(=O)COC(=O)C23CC4CC(CC(C4)C2)C3)c(=O)n(C)c1=O`: the activation fold was 1.9 (inactive).

With `O=C(Nc1cccc(Cl)c1)Nc1nnc(-c2ccccc2)o1`, the activation fold is 1.1 (inactive).

As for `c1ccc2c(C[n+]3csc4ccccc43)cccc2c1`, the activation fold is 1.1 (inactive).

`Oc1c(C(c2cccs2)N2CCN(c3ccc(F)cc3)CC2)sc2ncnn12` (stereo not drawn): the activation fold was 2 (active).

As for `Cc1ccc(CNC(=O)C2CC(c3ccccc3[N+](=O)[O-])=NO2)o1` (stereo not drawn), the activation fold is 0.9 (inactive).

Turning to `C=CCn1c(SCc2c(C)noc2C)nc2sc3c(c2c1=O)CCC(C)C3` (stereo not drawn), the activation fold is 1.4 (inactive).

`O=C(CCCN1C(=O)c2cccc3cccc(c23)C1=O)N1CCN(Cc2ccc3c(c2)OCO3)CC1`: the activation fold was 1.6 (inactive).

As to `C=C(C)COc1ccc(-c2n[nH]c(C)c2-c2ccccc2OC)c(O)c1`, the activation fold is 1 (inactive).

With `O=C(CSCc1ccccc1)N1CCc2ccccc21`, the activation fold is 0.7 (inactive).

As to `CO/N=C(/CS(=O)(=O)c1ccc(Br)cc1)c1ccc(OC)cc1`, the activation fold is 1.6 (inactive).

For `CC(C)CNC(=S)NNC(=O)c1ccccc1OC(F)F`, the activation fold is 1.6 (inactive).

As for `CCN1CCN(C(c2cccnc2)c2cc(Cl)c3cccnc3c2O)CC1` (stereo not drawn), the activation fold was 1.7 (inactive).

`S=C(NCc1cccs1)Nc1ccc(Cl)cc1`: the activation fold was 0.9 (inactive).

With `COc1ccccc1NC(=O)CN1CCN(S(=O)(=O)c2ccc(Br)cc2)CC1`, the activation fold is 1 (inactive).

As to `CCOc1ccccc1N(CC(=O)NC1CCCCC1)C(=O)CCCC(=O)Nc1ccccn1`, the activation fold is 2 (active).

`COc1ccc(OCC(=O)NNC(=O)c2ccc(-c3ccccc3)cc2)cc1`: the activation fold was 1.5 (inactive).

Consider `Cc1cc(N2CCN(S(=O)(=O)c3ccc(C)c(C)c3)CC2)c2ccccc2n1`, for which the activation fold was 2.1 (active).

Turning to `O=C(Nc1cc(C(F)(F)F)ccc1Cl)c1cc2nc3c(c(C(F)(F)F)n2n1)CCCC3`, the activation fold was 1.6 (inactive).

Take `O=C(CN1C(=O)COc2ccccc21)NCCN1CCc2ccccc2C1`: the activation fold is 1.3 (inactive).

As to `Cc1ccc(C(c2sc3nc(C)nn3c2O)N2CCN(c3ccc(F)cc3)CC2)cc1` (stereo not drawn), the activation fold is 1.7 (inactive).

Consider `CCOc1cccc(-n2nnnc2-c2ccc(OC)cc2)c1`, for which the activation fold was 1.4 (inactive).

With `Cc1cc(C)nc(SC(C)C(=O)N/N=C/c2cccs2)n1` (stereo not drawn), the activation fold is 0.9 (inactive).
